# In the OligoGym collection:
# Molecular target: PSMD14
# Test: pooled miR-30 sensor sort-seq; sequence = guide strand
# Settings: shRNA
# Also: reference of the scale not given here.
row,Sequence,sensor-assay potency score (higher = more potent)
1,TAGTCCATGAATTAATGCCTGG,-1.08
2,TAGCTTGGAACACTGGATCAAC,-0.999
3,ATCTTCTTCTTCTACAGCCTTA,-0.913
4,TAGCAACATCTTCTGTTCCAGT,-0.472
5,TTAACATTTTTAACAGTGCCAG,-1.04

# Molecular target: PSMG3
# Test: as above
# Settings: shRNA
row,Sequence,sensor-assay potency score (higher = more potent)
1,AACGCTACCAGGTTCTTTGCAA,0.042
2,TTGAGACACAAACGCTACCAGG,-0.891
3,TTCCAGCTTCTTGAGACACAAA,-1.35
4,TTTTGTGGTGAGCACAGGCTTG,-0.949
5,ATGGATGAGAGGCTCATCCTGC,-1.3
6,TCTGTTTCCAGCTTCTTGAGAC,0.0937
7,TGAGACACAAACGCTACCAGGT,-0.363
8,TTCTCAAACACAAGCAACGATT,-1.54
9,TAAAAAAGAAATTTCCTCCTAC,0.923
10,TCTTCTGCTTCGATATCACCAA,-0.805
11,TTGTCCTTCACGGCCACGGCGA,-1.48
12,TTTGTGGTGAGCACAGGCTTGC,-0.665

# Molecular target: PSPH
# Test: as above
# Settings: shRNA
row,Sequence,sensor-assay potency score (higher = more potent)
1,TTAAAGTAGAATTTCAGCCTAT,0.23
2,TTGCTCTGCTATGAGTCTCTGC,-0.739
3,TTTGGCGTTATCCTTGACTTGT,-1.02
4,TGCTATGAGTCTCTGCACCTGC,0.0571
5,TAACTTGTAAAAATTCATCTGA,0.913
6,TCACTTTTCCTTTTCCACCAGA,-0.287
7,TCTTCTCTGATGACCGTGCTGT,0.253
8,AACCTGAACATTTCGCTCCTGT,0.681
9,AAAACCTGCATATTCACCGTTA,0.263
10,TAAGCAAACAGTATCAATCTGT,0.453
11,TTATCCTTGACTTGTTGCCTGA,-0.324

# Molecular target: PSRC1
# Test: as above
# Settings: shRNA
row,Sequence,sensor-assay potency score (higher = more potent)
1,TCGCTGGGAAACAGGAACCTTG,-1.78
2,TTCGAGTTGACAGAGAATCCGG,0.0316
3,TAGGCTGAGCCTCACACCCTGG,-1.11
4,TTTGCTACTGAAGTCTTGCTTG,-0.274
5,TTGACAGAGAATCCGGAGGTAG,-1.05
6,TTTCCCGCACTCTGTGTCCTGC,-0.995
7,TCGAGTTGACAGAGAATCCGGA,0.42
8,TCTGGAGTCACCAACACTGTTA,-0.586
9,TATCATTACTCCGGAGTCGAGG,-0.921
10,TCGGACAGGACTATCCTTCAGC,-0.556
11,TATTTGTTCATTTCACTGCTGG,0.584
